Measurements taken from PubChem BioAssay (Tox21).
Values joined by “and” are separate entries in the source; they are usually repeats but may differ in a detail not shown here. Equal entries are not always repeated. Records with an inconclusive call do not appear. Active and inactive are the calls of the source. Unless noted, the call rests on the fitted dose curve; in most records, active means well fitted curve in the direction sought with a large enough effect in the repeat runs; inconclusive means weak or mixed curves; inactive means no such curve, though single readings can be large; an effect the other way counts as inactive or inconclusive.

Tests used:
[1] = qHTS assay to identify small molecule agonists of the RXR signaling pathway - cell viability counter screen (AID 1159529); further: nearly all actives have a fitted effect of over 50% in size; further: potency means the concentration at half of the fitted maximal effect
In short: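 Viability read-out for the RXR-alpha agonist qHTS: luminescent CellTiter-Glo signal after 30 min at RT. HEK 293T bla reporter cells, 2% charcoal-stripped FBS, 16 hr compound incubation; tetraoctyl ammonium bromide as cytotoxic control.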

[2] = qHTS assay to identify small molecule antagonists of the retinoid acid receptor (RAR) signaling pathway - cell viability counter screen (AID 1159551); further: nearly all actives have a fitted effect of over 35% in size
In short: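 Viability of C3RL4 cells is quantified from ATP by luminescence after 6 h treatment at 37 C with compounds and 1 uM retinol.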

[3] = qHTS assay to identify small molecule agonists of the retinoic acid receptor (RAR) signaling pathway (AID 1159553)
In short: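 Compounds dissolved in DMSO were pinned onto C3RL4 cells seeded the previous day, and plates were held 6 hr at 37 C. RARE-driven luciferase output was then read by luminescence.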

[4] = qHTS assay to identify small molecule antagonists of the estrogen related receptor (ERR) signaling pathway - cell viability counter screen (AID 1224818); further: series mostly up to about 46 µM
In short: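 Cytotoxicity check run alongside the ERR antagonist screen: cells exposed to test compounds 17.5 h at 37 C, viability taken as CellTiter-Fluor fluorescence intensity.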

[5] = qHTS assay to identify small molecule antagonists of the estrogen related receptor (ERR) signaling pathway (AID 1224819;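 further: luminescence from an ERR-driven luciferase reporter measured with One-Glo reagent; series mostly up to about 46 µM; nearly all actives have a fitted effect of over 50% in size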)
In short: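 ERR reporter cells were plated at 2,000 cells/well and left 6 h at 37 C/5% CO2 before pin-tool transfer of compounds in DMSO. After 18 h at 37 C, One-Glo was added and luminescence was read 30 min later at room temperature.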

[6] = qHTS assay to identify small molecule agonists of the estrogen related receptor (ERR) signaling pathway (AID 1224820)
In short: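 An ERR cell line provided by NTP was seeded at 2,000 cells per well and allowed to settle for 6 h before compounds in DMSO were added. After 18 h at 37 C, luciferase activity was measured by One-Glo luminescence.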

[7] = qHTS assay to identify small molecule antagonists of the estrogen related receptor signaling pathway with the pleiotropic PPARgamma coactivator (PGC) cell viability counter screen (AID 1224822; further: series mostly up to about 46 µM)
In short: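 Viable cell signal (CellTiter-Fluor, 30 min, 37 C/5% CO2) was measured in PGC/ERR cells after a 17.5 h compound incubation.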

[8] = qHTS assay to identify small molecule antagonists of the estrogen related receptor (ERR) signaling pathway from Tox21 library - cell viability counter screen (AID 1224834); further: nearly all actives have a fitted effect of over 30% in size; further: potency means the concentration at half of the fitted maximal effect
In short: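 In this quantitative HTS format, ERR cells receive compounds in DMSO and are incubated for 17.5 h at 37 C. Live-cell protease activity is then detected with CellTiter-Fluor.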

[9] = molecular target: Luciferin 4-monooxygenase (Photinus pyralis) (UniProt P08659); experiment: qHTS assay to identify small molecule inhibitors of firefly luciferase (AID 1224835); further: nearly all actives have a fitted effect of over 25% in size; further: potency means the concentration at half of the fitted maximal effect
In short: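 Inhibition of purified Photinus luciferase is measured by luminescence. Substrate levels (D-luciferin, ATP) sit at their KM values. Each compound is tested in a concentration series.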

[10] = qHTS assay to identify small molecule agonists of the constitutive androstane receptor (CAR) signaling pathway - cell viability counter screen (AID 1224836); further: series mostly up to about 92 µM; nearly all actives have a fitted effect of over 45% in size
In short: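 Multiplexed viability check: HepG2-CYP2B6-hCAR cells, 15-point compound dosing, 0.75 uM PK11195 final, 23 h at 37 C, CellTiter-Fluor fluorescence.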

[11] = qHTS assay to identify small molecule antagonists of the constitutive androstane receptor (CAR) signaling pathway - cell viability counter screen (AID 1224837); further: series mostly up to about 92 µM; nearly all actives have a fitted effect of over 45% in size
In short: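 In quantitative HTS format, compounds at 15 concentrations were applied to HepG2 cells double-transfected with hCAR and CYP2B6-2.2kb under 50 nM CITCO stimulation; live-cell protease activity was read after 23 hr via CellTiter-Fluor.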

[12] = molecular target: Nuclear receptor subfamily 1 group I member 3 (Homo sapiens) (UniProt Q14994); experiment: qHTS assay to identify small molecule antagonists of the constitutive androstane receptor (CAR) signaling pathway (AID 1224838); further: nearly all actives have a fitted effect of over 40% in size; further: potency means the concentration at half of the fitted maximal effect
In short: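 CITCO-stimulated (50 nM final) HepG2 cells stably transfected with hCAR and CYP2B6-2.2kb luciferase were exposed to compounds at 15 concentrations for 24 h at 37 C/5% CO2. A luciferase reagent was added and luminescence recorded after 30 min.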

[13] = qHTS assay to identify small molecule antagonists of the estrogen related receptor signaling pathway with the pleiotropic PPARgamma coactivator (PGC) from Tox21 10K library - cell viability counter screen (AID 1224840; active means well fitted cell-killing curve with a large enough effect in the repeat runs, not every such curve was filed as active; further: nearly all actives have a fitted effect of over 40% in size)
In short: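 Viability counter screen, PGC/ERR cells: 17.5 h compound exposure at 37 C, CellTiter-Fluor fluorescence endpoint.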

[14] = qHTS assay to identify small molecule antagonists of the estrogen related receptor signaling pathway with the pleiotropic PPARgamma coactivator (PGC) from Tox21 10K library (AID 1224841; call rule not given here; further: actives are mostly falling curves and most rising ones were filed inactive; nearly all actives have a fitted effect of over 50% in size; further: potency means the concentration at half of the fitted maximal effect)
In short: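 In the PGC/ERR line, DMSO solutions of test chemicals are pin-delivered to 2,000 cells/well six hours after dispensing. Following eighteen hours' incubation, One-Glo reagent is added and luminescence recorded.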

[15] = qHTS assay to identify small molecule agonists of the estrogen related receptor signaling pathway with the pleiotropic PPARgamma coactivator (PGC) from Tox21 10K library (AID 1224842); further: nearly all actives have a fitted effect of over 15% in size
In short: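 Luminescence from One-Glo (30 min, room temperature) measured after PGC/ERR cells had 18 h at 37 C with pinned compound (23 nL in DMSO). Cells had been seeded at 2,000 per well and pre-incubated 6 h.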

[16] = molecular target: Thyrotropin receptor (Homo sapiens) (UniProt P16473); experiment: qHTS assay to identify small molecule agonists of the thyroid stimulating hormone receptor (TSHR) signaling pathway (AID 1224843; calls by dose curve; further: nearly all actives have a fitted effect of over 45% in size)
In short: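 Agonist activity read as cAMP rise via d2/cryptate HTRF competition, 1 h room-temperature detection, in HEK293 cells expressing TSHR. Fifteen-point titrations, each run in triplicate, with a 30 min room-temperature incubation beforehand.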

[17] = qHTS assay to identify small molecule antagonists of the retinoic acid receptor (RAR) signaling pathway (AID 1159552; further: nearly all actives have a fitted effect of over 50% in size)
In short: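 Using a RARE-driven luciferase construct in C3RL4 cells, retinol at 1 uM final provided the agonist stimulus while compounds were co-applied. After 6 hours at 37 C, luminescence was recorded to flag inhibitors of retinol signaling.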

[18] = molecular target: Nuclear receptor subfamily 1 group I member 3 (Homo sapiens) (UniProt Q14994); experiment: qHTS assay to identify small molecule agonists of the constitutive androstane receptor (CAR) signaling pathway (AID 1224839);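 further: HepG2 cells stably carrying human CAR and a CYP2B6 luciferase reporter; series mostly up to about 92 µM; nearly all actives have a fitted effect of over 15% in size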
In short: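 Using human hepatoma HepG2 cells engineered with hCAR and a CYP2B6-2.2kb reporter, 15-concentration compound series were incubated 24 h alongside PK11195 at 0.75 uM final, with luminescence quantified afterwards.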

[19] = system: estrogen-related receptor alpha (ERRalpha) with PGC-1alpha coactivator, human; experiment: qHTS assay to identify small molecule antagonists of the estrogen related receptor signaling pathway with the pleiotropic PPARgamma coactivator (PGC) (AID 1224821; calls by dose curve)
In short: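 A PGC/ERR cell line supplied by NTP is seeded, allowed 6 h at 37 C, and treated with test compounds in DMSO for 18 h. Signal is then measured as luciferase luminescence using One-Glo.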

[20] = qHTS assay to identify small molecule agonists of the estrogen related receptor signaling pathway with the pleiotropic PPARgamma coactivator (PGC) (AID 1224823)
In short: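 Compounds dissolved in DMSO are added by pin tool to PGC/ERR cells that have settled for 6 h, and incubation continues 18 h at 37 C. Reporter output is measured as One-Glo luminescence.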

Measured: Potency

Chain of Nuclear receptor subfamily 1 group I member 3 (Homo sapiens) (Q14994 whole entry, looked up): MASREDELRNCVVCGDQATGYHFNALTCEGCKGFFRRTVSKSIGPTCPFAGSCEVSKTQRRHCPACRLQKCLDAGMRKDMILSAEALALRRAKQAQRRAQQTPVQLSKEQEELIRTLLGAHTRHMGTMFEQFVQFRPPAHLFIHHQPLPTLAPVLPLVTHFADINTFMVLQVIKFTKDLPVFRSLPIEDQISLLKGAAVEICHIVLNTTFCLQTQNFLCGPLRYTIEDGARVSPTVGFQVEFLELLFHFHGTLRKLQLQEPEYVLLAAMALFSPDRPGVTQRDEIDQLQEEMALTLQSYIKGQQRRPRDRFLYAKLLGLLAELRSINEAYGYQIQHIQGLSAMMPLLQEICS
Chain of Luciferin 4-monooxygenase (Photinus pyralis) (P08659 whole entry, looked up): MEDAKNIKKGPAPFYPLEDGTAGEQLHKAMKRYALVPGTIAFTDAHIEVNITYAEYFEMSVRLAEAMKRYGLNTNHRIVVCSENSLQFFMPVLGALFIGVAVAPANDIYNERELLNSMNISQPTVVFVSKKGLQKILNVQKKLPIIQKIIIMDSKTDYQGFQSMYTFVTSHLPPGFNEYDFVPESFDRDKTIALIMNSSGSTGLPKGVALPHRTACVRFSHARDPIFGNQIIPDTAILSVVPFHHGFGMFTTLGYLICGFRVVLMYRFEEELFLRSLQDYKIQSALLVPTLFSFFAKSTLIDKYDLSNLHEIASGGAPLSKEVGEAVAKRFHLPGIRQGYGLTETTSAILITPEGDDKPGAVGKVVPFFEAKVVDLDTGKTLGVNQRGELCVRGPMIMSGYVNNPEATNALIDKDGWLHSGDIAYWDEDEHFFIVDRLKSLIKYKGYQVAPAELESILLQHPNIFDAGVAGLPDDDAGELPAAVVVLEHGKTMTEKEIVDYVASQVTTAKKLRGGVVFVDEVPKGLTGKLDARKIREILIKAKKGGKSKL
Chain of Thyrotropin receptor (Homo sapiens) (P16473 whole entry, looked up): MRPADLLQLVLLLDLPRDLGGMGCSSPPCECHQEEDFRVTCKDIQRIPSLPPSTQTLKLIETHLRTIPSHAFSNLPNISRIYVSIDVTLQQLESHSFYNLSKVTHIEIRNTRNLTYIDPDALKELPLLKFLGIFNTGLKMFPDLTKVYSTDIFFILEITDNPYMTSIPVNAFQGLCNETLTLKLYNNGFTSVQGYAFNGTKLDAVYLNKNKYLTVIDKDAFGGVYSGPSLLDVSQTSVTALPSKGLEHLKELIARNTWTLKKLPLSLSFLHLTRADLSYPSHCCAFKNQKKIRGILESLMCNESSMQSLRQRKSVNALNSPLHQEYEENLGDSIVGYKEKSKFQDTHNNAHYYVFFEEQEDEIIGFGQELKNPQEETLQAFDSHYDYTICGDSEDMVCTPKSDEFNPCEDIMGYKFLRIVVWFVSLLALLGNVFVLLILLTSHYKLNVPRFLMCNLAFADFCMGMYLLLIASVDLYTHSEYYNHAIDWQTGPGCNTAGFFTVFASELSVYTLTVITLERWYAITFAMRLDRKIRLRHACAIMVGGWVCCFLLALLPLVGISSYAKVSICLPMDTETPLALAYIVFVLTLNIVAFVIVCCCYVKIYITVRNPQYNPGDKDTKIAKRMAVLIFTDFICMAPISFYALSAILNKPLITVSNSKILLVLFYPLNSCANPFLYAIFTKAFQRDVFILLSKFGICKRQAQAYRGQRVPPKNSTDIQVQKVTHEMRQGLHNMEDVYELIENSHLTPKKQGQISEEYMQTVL

[Cl][In]([Cl])[Cl]
active: [9] 36.6 µM and 39.9 µM
not listed: [14] | [15] | [16] | [17] | [18] | [19] | [20]
inactive: all other assays above

CC(=O)CC(C)=O
inactive: [1] | [2] | [3] | [8] | [9] | [10] | [11] | [13] | [14] | [15] | [16]

O=C1NCC2(CCN(CCc3ccccc3)CC2)O1
not listed: [1] | [5] | [6] | [14] | [15] | [19] | [20]
inactive: all other assays above

BrC1CCC(Br)C(Br)CCC(Br)C(Br)CCC1Br (configuration not stated)
active: [1] 15.4 µM and 18.5 µM | [8] 48.4 µM | [12] 21.6 µM and 25.9 µM | [14] 30.5 µM
inactive: [2] | [9] | [10] | [11] | [15]

CC(C)C(=O)c1c(C(C)C)nn2ccccc12
not listed: [1] | [10] | [16] | [18]
inactive: all other assays above
